How the values were obtained:
[1] = tested on: Botulinum neurotoxin type F light chain protease (Clostridium botulinum); test: Botulinum neurotoxin type F light chain protease inhibition, multiplex microsphere flow cytometry, validation set (AID 588459); conditions: multiplex microsphere protease substrate cleavage assay, at 10 µM, stronger effect = higher value
[2] = molecular target: Botulinum neurotoxin type A (Clostridium botulinum) (UniProt P0DPI0); test: BoNT/A light chain protease inhibitors, biochemical, multiplex microsphere flow cytometry, validation set (AID 588460); conditions: at 10 µM, stronger effect = higher value
[3] = molecular target: Lethal factor (Bacillus anthracis) (UniProt P15917); test: Lethal factor protease inhibitors, Bacillus anthracis, multiplex microsphere cleavage assay, validation set (AID 588461); conditions: flow cytometry, at 10 µM, stronger effect = higher value

Measured: inhibition

Lethal factor (Bacillus anthracis), sequence (P15917 whole entry, looked up): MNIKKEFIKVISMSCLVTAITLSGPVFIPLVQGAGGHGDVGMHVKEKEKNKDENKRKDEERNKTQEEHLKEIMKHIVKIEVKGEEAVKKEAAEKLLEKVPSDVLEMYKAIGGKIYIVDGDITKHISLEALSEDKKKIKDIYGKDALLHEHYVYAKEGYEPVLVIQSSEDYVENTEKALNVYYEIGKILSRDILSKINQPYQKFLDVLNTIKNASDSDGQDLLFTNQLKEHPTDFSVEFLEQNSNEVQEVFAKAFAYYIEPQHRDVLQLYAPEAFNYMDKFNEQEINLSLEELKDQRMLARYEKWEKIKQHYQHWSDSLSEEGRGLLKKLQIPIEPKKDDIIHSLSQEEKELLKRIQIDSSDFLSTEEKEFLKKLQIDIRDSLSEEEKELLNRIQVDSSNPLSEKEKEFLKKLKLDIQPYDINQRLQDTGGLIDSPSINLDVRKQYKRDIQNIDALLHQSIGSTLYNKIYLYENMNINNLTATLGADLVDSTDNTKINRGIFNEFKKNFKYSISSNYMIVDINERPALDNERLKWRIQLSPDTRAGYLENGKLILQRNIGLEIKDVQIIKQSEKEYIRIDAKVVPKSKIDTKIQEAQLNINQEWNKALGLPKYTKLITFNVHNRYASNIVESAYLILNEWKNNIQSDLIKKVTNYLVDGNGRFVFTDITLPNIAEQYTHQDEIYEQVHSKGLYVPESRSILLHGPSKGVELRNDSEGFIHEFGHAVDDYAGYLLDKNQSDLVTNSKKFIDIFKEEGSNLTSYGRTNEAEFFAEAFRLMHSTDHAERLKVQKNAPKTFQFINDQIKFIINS
Botulinum neurotoxin type A (Clostridium botulinum), sequence (P0DPI0 whole entry, looked up): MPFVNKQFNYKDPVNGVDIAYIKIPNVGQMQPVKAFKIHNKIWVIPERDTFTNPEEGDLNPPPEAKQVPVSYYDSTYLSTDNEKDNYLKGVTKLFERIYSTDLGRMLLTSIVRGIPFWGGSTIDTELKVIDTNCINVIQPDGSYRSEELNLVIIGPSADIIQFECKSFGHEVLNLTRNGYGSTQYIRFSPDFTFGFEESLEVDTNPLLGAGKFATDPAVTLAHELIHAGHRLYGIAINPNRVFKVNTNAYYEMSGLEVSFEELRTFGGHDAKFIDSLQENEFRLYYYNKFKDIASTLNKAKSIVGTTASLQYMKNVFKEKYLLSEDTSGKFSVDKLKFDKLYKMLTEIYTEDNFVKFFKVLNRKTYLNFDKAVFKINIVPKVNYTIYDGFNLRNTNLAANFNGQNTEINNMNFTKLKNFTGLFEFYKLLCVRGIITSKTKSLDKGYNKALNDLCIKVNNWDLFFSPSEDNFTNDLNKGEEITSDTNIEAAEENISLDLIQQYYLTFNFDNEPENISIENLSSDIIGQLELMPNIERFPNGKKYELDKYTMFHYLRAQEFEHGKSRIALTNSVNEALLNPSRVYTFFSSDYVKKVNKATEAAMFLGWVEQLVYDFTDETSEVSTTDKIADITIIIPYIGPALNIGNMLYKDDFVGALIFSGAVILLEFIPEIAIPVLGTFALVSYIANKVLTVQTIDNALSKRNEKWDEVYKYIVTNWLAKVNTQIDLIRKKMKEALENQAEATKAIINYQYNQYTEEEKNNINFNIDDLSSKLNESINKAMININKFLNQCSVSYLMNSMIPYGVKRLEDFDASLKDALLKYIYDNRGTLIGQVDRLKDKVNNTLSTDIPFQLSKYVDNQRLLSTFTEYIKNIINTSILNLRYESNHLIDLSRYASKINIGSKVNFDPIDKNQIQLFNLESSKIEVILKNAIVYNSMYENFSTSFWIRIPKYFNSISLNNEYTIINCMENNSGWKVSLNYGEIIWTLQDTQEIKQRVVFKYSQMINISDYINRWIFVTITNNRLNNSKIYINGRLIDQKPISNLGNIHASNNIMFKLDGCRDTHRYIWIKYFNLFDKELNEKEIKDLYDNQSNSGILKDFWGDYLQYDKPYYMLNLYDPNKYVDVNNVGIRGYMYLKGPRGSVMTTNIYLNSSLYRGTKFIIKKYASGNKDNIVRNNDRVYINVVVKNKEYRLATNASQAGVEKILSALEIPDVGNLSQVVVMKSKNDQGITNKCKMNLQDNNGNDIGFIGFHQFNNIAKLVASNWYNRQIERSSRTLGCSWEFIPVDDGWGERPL

CCOC(=O)C1C(=O)OC(C)(C)C1C(C)C(=O)c1ccc(C)cc1 (stereo not drawn)
inactive: [1] 4.4% | [2] 0.5% | [3] 4.6%

Cc1cccc(N2CCN(C(=S)c3ccccc3)CC2)c1
inactive: [1] 3.3% | [2] -1.9% | [3] -2.9%

COc1c2occc2c(OC)c2c(=O)cc(C)oc12
inactive: [1] -0.3% | [2] -1.1% | [3] 4.5%

Cn1c(=S)n(C)c2ccccc21
inactive: [1] 4% | [2] 0.1% | [3] 2.8%

Cc1ccccc1C(OCCN(C)C)c1ccccc1 (stereo not drawn)
inactive: [1] 1.2% | [2] 0.7% | [3] 2.5%

CCOc1ccc(C(=O)Nc2ccc(N3CCN(C(C)=O)CC3)cc2)cc1[N+](=O)[O-]
inactive: [1] 1.6% | [2] 0% | [3] 0.9%

CCNC(=O)c1c(N)sc2c1CCCCC2
inactive: [1] 0.9% | [2] -0.9% | [3] -5.1%

O=C(O)C1[C@H]2C(=O)N(C3CCCC3)C[C@]23C=C[C@H]1O3 (stereo partly drawn)
inactive: [1] 6.7% | [2] 1.3% | [3] 5.6%

CN1[C@@H](CC(=O)c2ccccc2)CCC[C@H]1C[C@H](O)c1ccccc1
inactive: [1] 3.2% | [2] -1% | [3] -2.2%

CC(C)=CCC/C(C)=C/CC/C(C)=N/O
inactive: [1] -1.6% | [2] -0.4% | [3] 4.1%

COc1ccc(C2C3=C(OC(C)=O)c4ccccc4C3=Nc3c2c(=O)n(C)c(=O)n3C)cc1 (stereo not drawn)
inactive: [1] 4% | [2] 0.1% | [3] 2.9%
